# Sm TGR block: inhibitors of Schistosoma mansoni thioredoxin glutathione reductase. 360,000 tested, 3% active. purified TGR, DTNB reduction, TNB absorbance 405 nm. AID 485364. Q962Y6. Potency, µM (doses to about 114 µM), for the others: at the highest dose activity change, negative = inhibition, hits mostly inhibitors; also: potency is read from the fitted curve at half-maximal effect; nearly all actives have a fitted effect of over 60% in size
#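 TGR 20 nM + NADPH 100 uM (dispensed conc.), cpd preinc 15 min RT; start with NADPH (500 uM addition) then DTNB (15 mM addition). Kinetic TNB absorbance, 405 nm filter. Four-parameter Hill fit across titration.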
# HCMV antiviral: blocks human cytomegalovirus replication; HFF cells, HCMV-luciferase reporter, 72 h; hits give low values; activity change, negative = inhibition, % at 57.5 µM; 410,000 tested, 4.5% active; in the data active = activity change below about -60%; inconclusive = no clear call, values can overlap the other calls; inactive = above about -39%
#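 After 16 h attachment at 37C, HFF cells received test compound and HCMV-luciferase (1 PFU/cell); reporter luminescence read 72 h later, data normalized against buffer-only and known inhibitor Salinomycin.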
# Giardia FBPA inh-1: inhibitors of Giardia lamblia fructose-1,6-bisphosphate aldolase | Potency, µM (series often up to 59.6 µM), for inactives: at the top dose activity, negative = inhibition, most hits filed as inhibitors | AID 2451 | 290,000 tested, 0.71% active | purified Giardia FBPA | A8B2U2; also: potency is read from the fitted curve at half-maximal effect; nearly all actives have a fitted effect of over 55% in size
# Target sequence (A8B2U2 whole entry, looked up): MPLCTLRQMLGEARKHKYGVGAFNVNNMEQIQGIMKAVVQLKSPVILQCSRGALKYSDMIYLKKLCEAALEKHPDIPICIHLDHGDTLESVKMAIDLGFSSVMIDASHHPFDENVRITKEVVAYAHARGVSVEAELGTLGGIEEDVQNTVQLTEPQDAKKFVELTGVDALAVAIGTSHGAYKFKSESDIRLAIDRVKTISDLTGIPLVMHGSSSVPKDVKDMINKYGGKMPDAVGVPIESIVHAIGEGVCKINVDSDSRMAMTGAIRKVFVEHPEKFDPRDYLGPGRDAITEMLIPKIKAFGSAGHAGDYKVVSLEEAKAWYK
#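 40 nM FBPA preincubated 10 min at RT with compound (up to 57.5 uM final), then substrate plus GAPDH/TPI/NAD/arsenate coupling and diaphorase/resazurin added. Fluorescence read after 20 min at RT, 525/598 nm.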
# FMDV inh: antivirals against foot and mouth disease virus; FMDV antiviral cell-based qHTS; Potency, µM (doses to about 57.9 µM), inactives show at the top dose activity change, negative = inhibition, usual class: inhibitors; 410,000 tested, 1.2% active; calls by dose curve; tested in HEK293T cells; also: read-out not given here; potency is read from the fitted curve at half-maximal effect; nearly all actives have a fitted effect of over 45% in size
# TbPYK inhibitor: blocks Trypanosoma brucei pyruvate kinase; Q57TT1; Potency, µM (series often up to 76.8 µM), without a hit: at the highest dose activity, negative = inhibition, usual class: inhibitors; TbPYK enzyme, Kinase-Glo Plus ATP luminescence, 45 min; 410,000 tested, 0.12% active; also: potency is read from the fitted curve at half-maximal effect; nearly all actives have a fitted effect of over 50% in size
#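 Assay buffer: 50 mM TEA pH 7.2, 100 mM KCl, 10 mM MgCl2, 0.05% BSA, 0.01% Tween-20. Pyruvate kinase from T. brucei plus substrate met compound, then ADP (130 uM final). Luminescence was read post 45 min RT.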
# RE007 growth inh: less growth of the S. pombe RE007 Vpr strain; 360,000 tested, 0.21% active; Potency, µM (highest dose often 92.2 µM), for inactives: at the highest dose activity change, negative = less growth, hits mostly inhibitors; AID 651644; S. pombe RE007 Vpr strain, BacTiter-Glo ATP luminescence, 24 h; active = well fitted falling curve with a large enough effect; inconclusive = small, poorly fitted or top-dose-only effect; inactive = no such curve, though single readings can be large or run the other way; also: potency is read from the fitted curve at half-maximal effect; nearly all actives have a fitted effect of over 50% in size
#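 Fission yeast strain RE007, carrying one chromosomally integrated HIV-1 vpr copy, was seeded at OD 0.01 in PMG+AL medium with 23 nL pinned compound. After 24 h at 30 °C and 99% humidity, viability was read by BacTiter-Glo luminescence.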
# Giardia growth: inhibitors of Giardia lamblia growth; 1,500 tested, 5% active; Potency, µM (titrated, usually from 57.5 µM), without a hit: top-dose activity change, negative = inhibition, hits mostly inhibitors; shares compounds with Giardia FBPA inh-1; Giardia lamblia trophozoite growth inhibition;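 also: potency is read from the fitted curve at half-maximal effect; trophozoites exposed to compound for 48 h at 37 °C; nearly all actives have a fitted effect of over 70% in size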
# Mammalian tox: counter-screen for Giardia aldolase inhibitors: mammalian cell toxicity. mammalian cell viability counter-screen, qHTS. AID 2786. shares compounds with Giardia FBPA inh-1. Potency, µM (doses to about 57.5 µM), inactives show at the top dose viability change, negative = toxicity, hits mostly inhibitors. 1,500 tested, 4% active;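 also: Chinese hamster ovary cells used as mammalian cytotoxicity surrogate; viability measured as cellular ATP by luminescence; potency is read from the fitted curve at half-maximal effect; compound exposure lasted 48 h before reading; nearly all actives have a fitted effect of over 60% in size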
# Giardia FBPA inh-2: confirmation of Giardia fructose-bisphosphate aldolase inhibitors; shares compounds with Giardia FBPA inh-1; purified Giardia aldolase enzyme activity, qHTS; Potency, µM (series often up to 57.5 µM), inactives show at the top dose activity change, negative = inhibition, most hits filed as inhibitors; 1,500 tested, 5% active; AID 2787; also: potency is read from the fitted curve at half-maximal effect; nearly all actives have a fitted effect of over 45% in size
# Rabbit aldolase: blocks rabbit muscle aldolase in Giardia aldolase selectivity test; Potency, µM (series often up to 57.5 µM), for inactives: at the top dose activity, negative = inhibition, actives largely listed as inhibitors; 1,500 tested, 4% active; Rabbit muscle FBPA enzyme inhibition, selectivity counter-screen; shares compounds with Giardia FBPA inh-1; also: potency is read from the fitted curve at half-maximal effect; nearly all actives have a fitted effect of over 60% in size
# Target sequence (P00883 whole entry, looked up): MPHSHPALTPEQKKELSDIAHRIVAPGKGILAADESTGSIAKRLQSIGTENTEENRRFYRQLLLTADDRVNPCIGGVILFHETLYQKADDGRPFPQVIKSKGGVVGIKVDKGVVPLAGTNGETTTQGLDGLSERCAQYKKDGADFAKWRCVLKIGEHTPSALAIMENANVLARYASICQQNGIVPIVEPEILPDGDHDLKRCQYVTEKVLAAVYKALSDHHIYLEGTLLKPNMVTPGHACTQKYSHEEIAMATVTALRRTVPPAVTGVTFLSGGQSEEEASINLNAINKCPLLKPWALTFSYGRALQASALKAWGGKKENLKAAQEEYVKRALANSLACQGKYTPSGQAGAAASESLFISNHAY
# GAPDH coupling: GAPDH inhibition flagged for Giardia aldolase hits | shares compounds with Giardia FBPA inh-1 | GAPDH coupling enzyme counterscreen, biochemical, qHTS | Potency, µM (titrated, usually from 57.5 µM), without a hit: top-dose activity change, negative = inhibition, usual class: inhibitors | 1,500 tested, 6% active | AID 2795; also: potency is read from the fitted curve at half-maximal effect; nearly all actives have a fitted effect of over 55% in size
# Active calls of the source: *; ? = inconclusive; nt = not tested or not shown; [ ] = another dose, or the depositor's remark. In the library only some 7.7% were active in any assay of this set; here they are far more common. Unless noted, calls follow the shape of the dose curve; as a rule, active = well fitted curve in the direction sought with a large enough effect; inconclusive = small, poorly fitted or top-dose-only effect, or another doubt; inactive = no such curve, though single readings can be large; an effect the other way counts as inactive or inconclusive. % is scaled to controls: 0 for no effect and ±100 for the full control effect.
SMILES,Sm TGR block,HCMV antiviral,Giardia FBPA inh-1,FMDV inh,TbPYK inhibitor,RE007 growth inh,Giardia growth,Mammalian tox,Giardia FBPA inh-2,Rabbit aldolase,GAPDH coupling
O=C(NCSc1ccncn1)c1ccccc1,28µM*,15,16µM*,-16%,1%,-16%,8%[10.4 µM],1%,7%,5%,10%
CN1CCN(C(=S)NC(=O)c2ccc(Br)cc2)CC1,-22%,-34,18µM*,-8%,-22%,10%,-6%,-3%,9%,-1%,9%
CCC12CN3CC(C)(CN(C1)C3c1ccc(O)cc1O)C2=O (stereo not given),0%,6,nt,-1%,3%,nt,nt,nt,nt,nt,nt
C#C[C@@]1(OC(C)=O)CC[C@H]2[C@@H]3CCC4=CC(=O)CC[C@@H]4[C@H]3CC[C@@]21C,nt,nt,nt,nt,7%,nt,nt,nt,nt,nt,nt
Cc1nc(C(F)(F)F)c(C(=O)N/N=C(\N)c2ccccn2)s1,-7%,-34,4.5µM*,3%,-3%,4%,32µM*,40µM*,?,-21%,-26%
Cc1nc2cc(NS(=O)(=O)c3ccccc3F)ccc2s1,9%,-38,-27%,4%,-2%,-3%,nt,nt,nt,nt,nt
COc1ccc2[nH]c(=S)[nH]c2c1,0%,14,7.1µM*,-6%,3%,14%,2%[10.4 µM],2%,3%,4%,4%
O=C(Nc1ccc(Cl)cc1)c1cc2c(-c3ccccc3)nn(-c3ccccc3)c2s1,6%,-10,nt,-13%,6%,nt,nt,nt,nt,nt,nt
Cc1cnc(CNC(=O)c2c3n(c(C)cc2=O)-c2ccccc2SC(c2ccsc2)C3)cn1 (stereo not given),nt,nt,nt,-15%,nt,nt,nt,nt,nt,nt,nt
Oc1ccc(-c2cn3c(n2)SCC3)cc1O,?,36,18µM*,19%,?,2%,0%[10.4 µM],-13%,?,?,-16%
O=C(NCCO)c1cc2ccccc2cc1O,0%,8,2µM*,6%,-2%,-12%,-11%[38.3 µM],-1%,?,?,?
CC(C(=O)NC1C(=O)N2C(C(=O)O)=C(CSc3nnnn3C)CSC12)n1cc(Cl)cn1 (stereo not given),?,5,18µM*,-4%,-6%,3%,13%[10.4 µM],-4%,1%,2%,2%
COc1ccc(C(=O)N/N=C\c2coc3ccc(C)cc3c2=O)cc1,-1%,-27,-2%,-12%,-3%,11%,nt,nt,nt,nt,nt
C1CCCCCC(=NNc2nn[nH]n2)CCCCC1,-25%,33,16µM*,-11%,-6%,-17%,-22%,2%,6%,4%,4%
CCCn1c(SCc2nc3ccccc3s2)n[nH]c1=O,-8%,255,-14%,55%,0%,20%,nt,nt,nt,nt,nt
O=C(NCc1ccc(F)cc1)c1ccc(CSCc2cccc(Cl)c2)o1,8%,2,nt,-3%,-1%,nt,nt,nt,nt,nt,nt
CCOc1ccc(/C=N/N2C(C)CCCC2C)cc1OC (stereo not given),25%,26,9%,3%,6%,-3%,nt,nt,nt,nt,nt
Cc1cccc(S(=O)(=O)c2cn(Cc3ccccc3)c3cc(N4CCCCC4C)c(F)cc3c2=O)c1 (stereo not given),0%,-40,nt,-6%,-11%,nt,nt,nt,nt,nt,nt
CCCNC(=O)OC[C@H]1O[C@@H](CCO/N=C\[C@@H](NS(=O)(=O)c2ccc(C)cc2)[C@H](C)/C=C\CC(=O)OC)C=C[C@@H]1Oc1ccc(OC)cc1,nt,nt,1%[12.9 µM],nt,nt,nt,nt,nt,nt,nt,nt
CC(C)c1ccc(/C=N/N2CCCCC2)cc1,5%,-70*,14µM*,-11%,-14%,10%,-15%[10.4 µM],-1%,-8%,-5%,-6%
O=c1cc(O)c2sc(Nc3ccc(F)c(Cl)c3)nc2[nH]1,-1%,-101*,2µM*,15%,-18%,-6%,0%[10.4 µM],4%,?,?,?
COC(=O)c1ccccc1NC(=O)Cn1nnc2sc(-c3ccccc3)cc2c1=O,7%,19,nt,-13%,3%,nt,nt,nt,nt,nt,nt
COc1ccc(NC(=O)Nc2nnc(N3CCCCCC3)s2)c(OC)c1,2%,37,nt,-13%,5%,nt,nt,nt,nt,nt,nt
CCN(CC(=O)Nc1cccc(OC)c1)CC(=O)Nc1ccc(C)cc1Cl,-2%,-4,16µM*,-1%,4%,20%,17%[10.4 µM],-4%,0%,-1%,7%
CCN1[C@@H]2c3ccc(-c4ccc(OC)cc4)c(=O)n3C[C@@H]2[C@@H](CO)[C@@H]1C(=O)NCCN1CCCCC1,nt,10,nt,nt,nt,nt,nt,nt,nt,nt,nt
SMILES,Sm TGR block,HCMV antiviral,Giardia FBPA inh-1,FMDV inh,TbPYK inhibitor,RE007 growth inh,Giardia growth,Mammalian tox,Giardia FBPA inh-2,Rabbit aldolase,GAPDH coupling
CC(=O)N[C@@H]1CCSC1=O,nt,nt,5%[21.7 µM],nt,-9%[33.2 µM],nt,nt,nt,nt,nt,nt
CCCCc1ccc(NC(=O)C2(C)Cc3ccccc3C(=O)O2)cc1 (stereo not given),0%,3,nt,-9%,-1%,nt,nt,nt,nt,nt,nt
Cc1noc(C)c1-c1cncnc1N1CCN(C)CC1,nt,nt,4%,-22%,nt,nt,nt,nt,nt,nt,nt
Cc1ccc(CN2C(=O)COCc3cc(-c4cccc(CO)c4)ccc32)cc1,nt,-10,nt,nt,nt,nt,nt,nt,nt,nt,nt
CN(CC(=O)Nc1cccc(F)c1)C(=O)Cn1c(=O)oc2ccccc21,-1%,-10,nt,-14%,-9%,-11%,nt,nt,nt,nt,nt
Cc1cc(Sc2nc(N)ncc2[N+](=O)[O-])ncn1,2.2µM*,-99*,18µM*,?,11%,7%,-6%[10.4 µM],?,1%,15%,0%
Cc1ccc(N(Cc2cc3ccccc3[nH]c2=O)C(=O)c2cccc(Cl)c2)cc1,-3%,-4,nt,-23%,-6%,nt,nt,nt,nt,nt,nt
Cc1ccc2c(c1)C1CN(C)CCC1N2C(=S)NC(=O)c1ccc(Br)cc1 (stereo not given),-15%,-62*,16µM*,?,-13%,4%,8.9µM*,-8%,-12%,6%,7%
Cc1ccc2c(c1)[C@H]1OCC[C@H]1[C@@H](c1ccncc1)N2,1%,17,-14%,0%,1%,5%,nt,nt,nt,nt,nt
CCN(CC(=O)Nc1ccc(NC(C)=O)cc1)CC(=O)Nc1ccc(Cl)c(Cl)c1,0%,-1,7.9µM*,6%,-15%,-15%,-6%[10.4 µM],-6%,7%,5%,5%
O=C(NNC(=O)C12CC3CC(CC(C3)C1)C2)c1ccccn1,-2%,-107*,18µM*,?,-2%,?,?,32µM*,6%,0%,-14%
O=C(O)CC(Cn1[nH]nnc1=S)c1ccccc1 (stereo not given),1%,-15,16µM*,-19%,?,12%,66%,-9%,-12%,4%,7%
